# Calls of active or inactive are those of the source. How the source made its calls: active means hit-call score of the fitted dose curve at least 0.9, where 1 is the maximum; inactive means score below 0.9.
# Read-out: DNA damage-inducible transcript 3 (DDIT3), DDIT3 (gene 1649)
# Experiment: LTEA_HepaRG_DDIT3: Life Technologies and Expression Analysis (LTEA) Assay for DNA damage-inducible transcript 3 (DDIT3) using HepaRG (AID 2283488)
# Conditions: mRNA level, 48 h; actives raise or lower the signal
# Method: LTEA_HepaRG is a cell based, multiplexed-readout assay that uses HepaRG, a human liver cell line, with measurements taken at 48 hours after chemical dosing on a 96-well plate.LTEA_HepaRG_DDIT3 is one of 102 assay component(s) measured in the LTEA HepaRG cell culture assay. It is a marker of Oxidative Stress.Data from the assay component LTEA_HepaRG_DDIT3 was analyzed into 1 endpoint. This assay endpoint, LTEA_HepaRG_DDIT3, was analyzed with bidirectional fitting relative to DMSO as the negative control and baseline of activity. Using a type of inducible reporter, measures of mRNA induction for gain or loss-of-signal activity can be used to understand regulation of transcription factor activity. To generalize the intended target to other relatable targets, this assay endpoint is annotated to the dna binding intended target family, where the subfamily is basic leucine zipper.
# A total of 1060 chemcials from the ToxCast library were tested in eight-point concentration-response experiments. Cell culture and cytotoxicity assays were conducted at Thermo Fisher Scientific's Custom Services facility (Madison, WI). A single lot of human HepaRG cells (Thermo Fisher Scientific, Frederick, MD) was used for the cell culture experiments. 96-well format collagen type I coated plates of human HepaRG cells were prepared using established methods. Briefly, cryopreserved HepaRG cells were thawed, plated at a density of approximately 100,000 cells/well in HepaRG Thaw, Plate, and General Purpose media (HPRG770, Thermo Fisher Scientific), and incubated for 48 hours. 0.5% DMSO was selected as vehicle control to balance the requisite need of DMSO in HepaRG cultures to maintain differentiation (for example, baseline metabolism, proportions of hepatocytes vs. cholangiocytes), while enabling further hepatic receptor pathway activation (for example, PXR and CAR) in response to chemical exposure. 48 hours after plating, the culture medium was replaced with HepaRG Serum-Free Incudtion Media. Cells were exposed to each test chemical in duplicate and maintained in CO2 incubators for another 48 hours. Chemical plates were thawed to room temperature and 200x concentrations of treatment groups were prepared. 8-point conentration-reponse curves were made with the highest exposure at 100 uM, followed by half-log dilutions, all in 0.5% DMSO. Each test plate contained variouse controls, induction positive controls (1mM phenobarbital), cytotoxicity positive controls ([…] aflatoxin B1), vehicle controls (0.5% DMSO), and total lysis controls (0.5% DMSO). Cell morphology images were taken using an Essen IncuCyte FLR automated microscope, with six 96-well plates imaged in about 24 minutes. Images were captured and exported and JPEG files. Spent culture media was transfered to black-well plates for the LDH assay, and remaining media was sorted at -80 C for later use. Cells were treated with RLT buffer and frozen until shipped for gene expression analysis. Total RNA was isolated from the cell suspension in 75 uL of Buffer RLT (Qiagen, Germantown, MD 20874) by Quintiles/Expression Analysis (Durham, NC) using a custom isolation procedure. Total RNA from each plate well was transferred to a preamplification plate. Fluidigm's 96.96 Dynamic ArrayTM (Fluidigm, Amsterdam, the Netherlands) technology was used for gene expression analyses by quantitative reverse transcription polymerase chain reaction (qRT-PCR, performed by Quintiles/Expression Analysis, Durham, NC)89. Standard TaqManTM Assays (Applied Biosystems/ThermoFisher Scientific, Foster City, CA) were used to assess the expression of 93 genes selected based on their selectivity and sensitivity to important hepatic receptors known to be modulated by environmental chemicals; importance in human hepatocyte functionality; and hepatotoxicity. […]
Compound,AC50,outcome
CC#C[C@]1(O)CC[C@H]2[C@@H]3CCC4=CC(=O)CCC4=C3[C@@H](c3ccc(N(C)C)cc3)C[C@@]21C,29.2 µM (active),
CC(C)CCCCCCOC(=O)CCCCC(=O)OCCCCCCC(C)C,,inactive
c1ccc2cc3c(ccc4ccccc43)cc2c1,17.7 µM (active),
NC(=O)N1C(=O)C(C(=O)c2cc(Cl)cs2)c2cc(F)c(Cl)cc21 (stereo not given),22.9 µM (active),
CC(C)(C)CC(C)(C)c1ccc(O)c(-n2nc3ccccc3n2)c1,,inactive
COC(=O)CCCCC(=O)OC,,inactive
C=C(C)C(=O)OCCC(F)(F)C(F)(F)C(F)(F)C(F)(F)C(F)(F)C(F)(F)F,,inactive
CCCCOCCO,,inactive
CN1CCC[C@H]1c1cccnc1,,inactive
OC1CCCCC1,,inactive
O=C(O)c1ccccc1C(c1ccc(O)cc1)c1ccc(O)cc1,,inactive
CC(C)(C)c1ccc(O)c(C(C)(C)C)c1,,inactive
CCC(=C(c1ccc(O)cc1)c1ccc(OCCN(C)C)cc1)c1ccccc1,72.8 µM (active),
OCCC(F)(F)C(F)(F)C(F)(F)C(F)(F)C(F)(F)C(F)(F)C(F)(F)C(F)(F)F,,inactive
CCCCCCC(=O)O,,inactive
CC(C)(C)c1cccc(C(C)(C)C)c1O,12.2 µM (active),
c1ccc2c(c1)Cc1ccccc1-2,,inactive
Nc1cccc2c(N)cccc12,,inactive
COc1ccc([N+](=O)[O-])cc1N,,inactive
O=C(OCCOCCOC(=O)c1ccccc1)c1ccccc1,,inactive

Compound,AC50,outcome
Cc1cc(CCN2CCN(c3nsc4ccccc34)CC2)cc2c1NC(=O)CC2(C)C,71.9 µM (active),
CN1CCN(c2ccccc2/C=C2\SCCN(c3ccc(Cl)c(Cl)c3)C2=O)CC1,50 µM (active),
ClC1=C(Cl)C(Cl)(Cl)C(Cl)=C1Cl,,inactive
C[C@@H]1C[C@H]2[C@@H]3CCC4=CC(=O)C=C[C@]4(C)[C@@]3(F)[C@@H](O)C[C@]2(C)[C@@]1(O)C(=O)COP(=O)(O)O,,inactive
CCCCCCCC(=O)O,,inactive
O=[N+]([O-])c1ccc(O)cc1,,inactive
O=C(O)Cc1cc(I)c(Oc2cc(I)c(O)c(I)c2)c(I)c1,51.9 µM (active),
Oc1cc2ccccc2c2ccccc12,,inactive
CCCCCCCCCCCCc1ccccc1S(=O)(=O)O,62.1 µM (active),
CC(=O)NC1(c2cccc(F)c2)CCN(CC[C@@]2(c3ccc(Cl)c(Cl)c3)CN(c3ccccc3)C(=O)CO2)CC1,41.5 µM (active),
c1ccc2c(c1)ccc1ccccc12,,inactive
CC[C@H](C)[C@@H](C(=O)O)n1sc2ccccc2c1=O,,inactive
COCC(C)OCC(C)O (stereo not given),,inactive
CCCCCCCCC(=O)O,,inactive
CCCCC(CC)COC(=O)CCCCC(=O)OCc1ccccc1 (stereo not given),,inactive
Oc1cccc(O)c1,,inactive
CN(C)C=O,,inactive
O=c1c(-c2ccc(O)cc2)coc2cc(O)ccc12,,inactive
CC1=C(/C=C/C(C)=C/C=C/C(C)=C/C(=O)O)C(C)(C)CCC1,,inactive
CCN(CC)CCNc1ccc(CNC=O)c2sc3ccc(OC)cc3c(=O)c12,,inactive
